Measured values published in PubChem BioAssay AID1159580 (chemical genetic matrix, 2015).
Several values for one entry are separate records, joined by “and”; a condition that tells them apart may be missing. Equal values may be shown once. In all, about 5,500 compounds went through this assay and about 2,000 (36%) were called active. Another 18% or so got no clear call; they are omitted. No stated cut-off is given here; in the data, active means normalized growth mostly below about 0.91 (no sharp cut-off); inconclusive means no clear call, values can overlap the other calls; inactive means mostly above about 0.92. Some of the results follow.

Test: chemical genetic growth profiling, strain panel (AID 1159580);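 further: tested at 20 µM; growth read once vehicle control cultures reached saturation at 30 °C; 1 = growth at the plate median or of vehicle wells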
Settings: S. cerevisiae deletion strains, growth OD

Measured: normalized growth

O=C(Oc1ccccc1C(=O)O)c1ccccc1O
inactive: locus YAL013W, strain DEP1, stronger effect = lower value 0.985 | locus YAL021C, strain ccr4, stronger effect = lower value 1 | locus YAL026C, strain drs2, stronger effect = lower value 0.982 | locus YAL030W, strain snc1, stronger effect = lower value 0.979 | locus YBL061C, strain skt5, stronger effect = lower value 0.973 | locus YBR009C, strain hhf1, stronger effect = lower value 1.01 | locus YBR021W, strain FUR4, stronger effect = lower value 1 | locus YBR023C, strain chs3, stronger effect = lower value 1 | locus YBR171W, strain sec66, stronger effect = lower value 0.941 | locus YBR229C, strain ROT2, stronger effect = lower value 0.955 | locus YBR231C, strain swc5, stronger effect = lower value 0.984 | locus YBR279W, strain paf1, stronger effect = lower value 1 | locus YCL011C, strain gbp2, stronger effect = lower value 0.975 | locus YCL016C, strain dcc1, stronger effect = lower value 1 | locus YCL029C, strain bik1, stronger effect = lower value 0.985 | locus YCL069W, strain vba3, stronger effect = lower value 0.986 | locus YCR088W, strain abp1, stronger effect = lower value 0.972 | locus YDL005C, strain med2, stronger effect = lower value 0.944 | locus YDL035C, strain GPR1, stronger effect = lower value 0.964 | locus YDL040C, strain nat1, stronger effect = lower value 0.982 | locus YDL074C, strain BRE1, stronger effect = lower value 0.974 | locus YDL101C, strain DUN1, stronger effect = lower value 0.98 | locus YDL185W, strain tfp1, stronger effect = lower value 0.961 | locus YDL192W, strain arf1, stronger effect = lower value 0.977 | locus YDR001C, strain nth1, stronger effect = lower value 0.953 | locus YDR069C, strain doa4, stronger effect = lower value 0.971 | locus YDR101C, strain arx1, stronger effect = lower value 0.944 | locus YDR137W, strain rgp1, stronger effect = lower value 0.972 | locus YDR159W, strain sac3, stronger effect = lower value 0.978 | locus YDR162C, strain NBP2, stronger effect = lower value 0.97 | locus YDR195W, strain ref2 0.897 | locus YDR297W, strain sur2, stronger effect = lower value 0.997 | locus YDR318W, strain mcm21, stronger effect = lower value 1 | locus YDR334W, strain swr1, stronger effect = lower value 0.942 | locus YDR335W, strain msn5, stronger effect = lower value 0.975 | locus YDR388W, stronger effect = lower value 0.976 | locus YDR392W, strain spt3, stronger effect = lower value 1 | locus YDR502C, strain sam2, stronger effect = lower value 0.996 | locus YEL003W, strain gim4, stronger effect = lower value 0.979 | locus YEL037C, strain rad23, stronger effect = lower value 0.965 | locus YEL061C, strain CIN8 (second series), stronger effect = lower value 0.978 | locus YEL061C, strain CIN8, stronger effect = lower value 0.984 | locus YER015W, strain faa2, stronger effect = lower value 0.989 | locus YER016W, strain bim1, stronger effect = lower value 1 | locus YER110C, stronger effect = lower value 0.983 | locus YER111C, strain swi4, stronger effect = lower value 0.95 | locus YER155C, strain BEM2 (second series), stronger effect = lower value 0.99 | locus YER155C, strain BEM2, stronger effect = lower value 0.997 | locus YER167W, strain BCK2, stronger effect = lower value 1 | locus YFR010W, strain ubp6, stronger effect = lower value 0.966 | locus YGL078C, strain dbp3, stronger effect = lower value 1.01 | locus YGL086W, strain mad1, stronger effect = lower value 0.976 | locus YGL167C, strain pmr1, stronger effect = lower value 0.937 | locus YGL173C, strain kem1, stronger effect = lower value 0.979 | locus YGL227W, strain vid30, stronger effect = lower value 0.98 | locus YGL240W, strain doc1, stronger effect = lower value 0.985 | locus YGL248W, strain PDE1, stronger effect = lower value 0.99 | locus YGL253W, strain hxk2, stronger effect = lower value 0.968 | locus YGR135W, strain pre9, stronger effect = lower value 1.06 | locus YGR252W, strain gcn5, stronger effect = lower value 1.09 | locus YHR013C, strain ard1, stronger effect = lower value 0.963 | locus YHR027C, strain rpn1, stronger effect = lower value 0.985 | locus YHR030C, strain SLT2, stronger effect = lower value 0.977 and 1 | locus YHR079C, strain IRE1 (second series), stronger effect = lower value 0.98 | locus YHR079C, strain IRE1, stronger effect = lower value 0.987 | locus YHR094C, strain hxt1, stronger effect = lower value 0.977 | locus YHR129C, strain ARP1, stronger effect = lower value 0.955 | locus YHR142W, strain chs7, stronger effect = lower value 0.982 | locus YHR200W, strain rpn10, stronger effect = lower value 0.987 | locus YIL066C, strain RNR3, stronger effect = lower value 0.971 | locus YIL073C, strain SPO22, stronger effect = lower value 1.03 | locus YIL125W, strain kgd1, stronger effect = lower value 0.992 | locus YIR030C, strain dcg1, stronger effect = lower value 0.992 | locus YJL092W, strain hpr5, stronger effect = lower value 0.961 | locus YJL095W, strain BCK1 (second series), stronger effect = lower value 0.972 | locus YJL095W, strain BCK1, stronger effect = lower value 1.02 and 0.96 | locus YJL115W, strain asf1, stronger effect = lower value 0.956 | locus YJL129C, strain trk1, stronger effect = lower value 0.955 | locus YJL134W, strain LCB3, stronger effect = lower value 0.985 | locus YJL154C, strain vps35, stronger effect = lower value 0.933 | locus YJL164C, strain tpk1, stronger effect = lower value 1.01 | locus YJL166W, strain qcr8, stronger effect = lower value 0.964 | locus YJL168C, strain set2, stronger effect = lower value 0.988 | locus YJL187C, strain SWE1 (second series), stronger effect = lower value 0.966 | locus YJR043C, strain POL32, stronger effect = lower value 0.975 | locus YJR066W, strain TOR1, stronger effect = lower value 0.937 | locus YJR075W, strain HOC1, stronger effect = lower value 0.978 | locus YKL009W, strain mrt4, stronger effect = lower value 0.971 | locus YKL068W, stronger effect = lower value 0.978 | locus YKL085W, strain MDH1 (second series), stronger effect = lower value 0.998 | locus YKL085W, strain MDH1, stronger effect = lower value 0.998 | locus YKL160W, strain elf1, stronger effect = lower value 0.969 | locus YKR001C, strain vps1, stronger effect = lower value 0.986 | locus YKR026C, strain gcn3, stronger effect = lower value 0.923 | locus YKR091W, strain srl3, stronger effect = lower value 0.984 | locus YLL001W, strain dnm1, stronger effect = lower value 0.944 | locus YLL026W, stronger effect = lower value 1 | locus YLL041C, strain sdh2, stronger effect = lower value 0.968 | locus YLR027C, strain aat2, stronger effect = lower value 0.984 | locus YLR039C, strain RIC1, stronger effect = lower value 0.991 | locus YLR058C, strain SHM2, stronger effect = lower value 0.971 | locus YLR102C, strain apc9, stronger effect = lower value 0.993 | locus YLR113W, strain HOG1, stronger effect = lower value 0.906 | locus YLR221C, strain rsa3, stronger effect = lower value 1 | locus YLR258W, strain gsy2, stronger effect = lower value 0.974 | locus YLR262C, strain YPT6 (second series), stronger effect = lower value 0.925 | locus YLR262C, strain YPT6, stronger effect = lower value 0.908 | locus YLR268W, strain sec22, stronger effect = lower value 0.978 | locus YLR320W, strain mms22, stronger effect = lower value 1 | locus YLR330W, strain CHS5, stronger effect = lower value 0.988 | locus YLR342W, strain FKS1 (second series), stronger effect = lower value 1 | locus YLR342W, strain FKS1, stronger effect = lower value 0.979 | locus YLR357W, strain rsc2, stronger effect = lower value 0.958 | locus YLR370C, strain arc18, stronger effect = lower value 0.986 | locus YLR371W, strain rom2, stronger effect = lower value 0.998 | locus YLR384C, strain iki3, stronger effect = lower value 0.967 | locus YLR418C, strain cdc73, stronger effect = lower value 1.03 | locus YML016C, strain PPZ1, stronger effect = lower value 0.987 | locus YML032C, strain rad52, stronger effect = lower value 0.976 | locus YML120C, strain ndi1, stronger effect = lower value 0.967 | locus YML124C, strain tub3, stronger effect = lower value 0.992 | locus YMR058W, strain fet3, stronger effect = lower value 0.995 | locus YMR078C, strain ctf18, stronger effect = lower value 0.988 | locus YMR125W, strain sto1, stronger effect = lower value 0.93 | locus YMR129W, stronger effect = lower value 0.968 | locus YMR205C, strain PFK2, stronger effect = lower value 0.96 | locus YMR223W, strain ubp8, stronger effect = lower value 1.02 | locus YMR231W, strain pep5, stronger effect = lower value 0.956 | locus YMR307W, strain GAS1, stronger effect = lower value 0.999 | locus YNL067W, strain RPL9B, stronger effect = lower value 0.98 | locus YNL071W, strain lat1, stronger effect = lower value 0.971 | locus YNL153C, strain GIM3, stronger effect = lower value 0.982 | locus YNL183C, strain NPR1, stronger effect = lower value 0.921 | locus YNL209W, strain ssb2, stronger effect = lower value 0.981 | locus YNL233W, strain BNI4, stronger effect = lower value 0.988 | locus YNL248C, strain rpa49, stronger effect = lower value 0.997 | locus YNL250W, strain rad50, stronger effect = lower value 0.995 | locus YNL271C, strain bni1, stronger effect = lower value 0.993 | locus YNL298W, strain CLA4, stronger effect = lower value 1.01 | locus YNL307C, strain MCK1, stronger effect = lower value 0.986 | locus YNL322C, strain KRE1 (second series), stronger effect = lower value 0.963 | locus YNR049C, strain mso1, stronger effect = lower value 0.967 | locus YNR052C, strain pop2, stronger effect = lower value 0.988 | locus YOL006C, strain TOP1, stronger effect = lower value 1.02 | locus YOL012C, strain htz1 0.938 | locus YOL147C, strain pex11, stronger effect = lower value 0.993 | locus YOR001W, strain rrp6, stronger effect = lower value 0.984 | locus YOR061W, strain CKA2, stronger effect = lower value 0.972 | locus YOR069W, strain VPS5, stronger effect = lower value 0.986 | locus YOR070C, strain gyp1, stronger effect = lower value 0.994 | locus YOR080W, strain dia2, stronger effect = lower value 0.963 | locus YOR083W, strain WHI5, stronger effect = lower value 0.996 | locus YOR106W, strain vam3, stronger effect = lower value 0.958 | locus YOR136W, strain idh2, stronger effect = lower value 0.982 | locus YOR144C, strain elg1, stronger effect = lower value 0.984 | locus YOR184W, strain ser1, stronger effect = lower value 0.986 | locus YOR231W, strain MKK1, stronger effect = lower value 0.959 | locus YOR265W, strain rbl2, stronger effect = lower value 0.98 | locus YOR270C, strain vph1, stronger effect = lower value 0.931 | locus YOR290C, strain snf2, stronger effect = lower value 1 | locus YOR316C, strain cot1, stronger effect = lower value 0.97 | locus YPL051W, strain arl3, stronger effect = lower value 0.993 | locus YPL055C, strain LGE1, stronger effect = lower value 0.992 | locus YPL078C, strain atp4, stronger effect = lower value 0.962 | locus YPL106C, strain sse1, stronger effect = lower value 0.99 | locus YPL240C, strain hsp82, stronger effect = lower value 0.982 | locus YPL256C, strain CLN2, stronger effect = lower value 0.98 | locus YPR119W, strain clb2, stronger effect = lower value 0.985 | locus YPR141C, strain kar3, stronger effect = lower value 0.979 | locus YPR163C, strain tif3, stronger effect = lower value 0.986 | locus YPR167C, strain met16, stronger effect = lower value 0.998 | strain wtn01, stronger effect = lower value 1.02
